The values that follow come from PubChem BioAssay (NCI).

This is part of a sample that, as a whole, favours compounds with a hit. Of some 79,000 tested, about 15% had one in any assay. A number with no mark means an inactive call. The source made the active and inactive calls. Cut-off read from the data, not from the text of the source: active = growth inhibition above about 70%; inactive = the rest.

Experiment [1] in a line: NCI Yeast Anticancer Drug Screen. Data for the rad50 strain (AID 155).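 Note: 0% = growth of vehicle-only cultures of the same strain.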 The following applies: S. cerevisiae rad50 strain growth inhibition; at 50.0 µM; stronger effect = higher value. The method in brief:
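Inhibition values express reduced yeast growth in compound-treated cultures relative to vehicle-treated controls.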

Experiment [2] can be described thus: NCI Yeast Anticancer Drug Screen. Data for the mec2-1 strain (AID 157). As to conditions: S. cerevisiae mec2-1 strain, at 50.0 µM, stronger effect = higher value. In a few lines:
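Test agents were screened against the mec2-1 yeast strain, with defined DNA repair or cell cycle alteration. Growth was scored as inhibition against vehicle-only controls.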

The nature of experiment [3]: NCI Yeast Anticancer Drug Screen. Data for the sgs1 mgt1 strain (AID 161).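 Note: 0% = growth of cultures given vehicle only.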 The following applies: S. cerevisiae sgs1 mgt1 strain, at 50.0 µM, stronger effect = higher value. The method in brief: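 Inhibition of yeast growth, normalised to vehicle-treated controls, is reported for a strain bearing genetic alterations in DNA damage repair.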
A short description of experiment [4]: NCI Yeast Anticancer Drug Screen. Data for the cln2 rad14 strain (AID 165).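 Note: 0% = growth equal to vehicle treated cultures.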 The following applies: S. cerevisiae cln2 rad14 strain, at 50.0 µM, stronger effect = higher value. The method in brief: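 Growth of compound-exposed yeast (cln2 rad14 genotype) measured and expressed as inhibition relative to vehicle.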
Experiment [5] can be described thus: NCI Yeast Anticancer Drug Screen. Data for the bub3 strain (AID 167). As to conditions: S. cerevisiae bub3 mutant strain, at 50.0 µM, stronger effect = higher value. The method in brief:
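Steps: expose the mutant yeast strain to compound; grow alongside vehicle-treated cultures; measure growth; express inhibition against the vehicle cultures.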

Experiment [6] in a line: NCI Yeast Anticancer Drug Screen. Data for the mlh1 rad18 strain (AID 175). The following applies: S. cerevisiae mlh1 rad18 strain growth inhibition; at 50.0 µM; stronger effect = higher value. The method in brief:
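In this whole-cell yeast screen, a strain with altered DNA damage repair is challenged with compound, and its growth is measured against matched vehicle-treated controls.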

Turning to `CC(=O)CC(C)(C)OCc1ccccc1`, the growth inhibition is -21.9% in experiment [1]; -4.95% in experiment [2]; -12.2% in experiment [3]; -43.4% in experiment [4]; 0.4% in experiment [5]; 26.1% in experiment [6].
For the compound `CCN(CC)c1ccccc1-c1ccccc1`, the growth inhibition in experiment [1] is 34.9%; in experiment [2], 20.1%; in experiment [3], 1.05%; in experiment [4] it was -58.6%; in experiment [5], 6.05%; in experiment [6], 20.1%.
For the compound `Cc1cccc(NC(=S)NC2CCCCC2)c1`, the growth inhibition was 2.75% in experiment [1]; 11.7% in experiment [2]; -3.1% in experiment [3]; 12.7% in experiment [4]; 7% in experiment [5]; 9.4% in experiment [6].
With `CC(=O)NC1CCC2CCCCC2C1` (stereo unspecified), the growth inhibition in experiment [1] was 15.7%; in experiment [2], -3.15%; in experiment [3], -8.75%; in experiment [4], -61%; in experiment [5] it was 32.1%; in experiment [6] it was -17.9%.
For the compound `CCCCCCCCCCCCCC(=O)Cl`, the growth inhibition in experiment [1] was -52.4%; in experiment [2], -4%; in experiment [3] it was -47.2%; in experiment [4], -39.9%; in experiment [5], -65.5%; in experiment [6], -104%.
For the compound `c1cncc(CCc2ccncc2)c1`, the growth inhibition in experiment [1] is -18.9%; in experiment [2], -60.9%; in experiment [3], -27.2%; in experiment [4] it was 12.3%; in experiment [5], -14.2%; in experiment [6] it was 18.6%.
`CCCCCCC(=O)/C=C/c1ccc(OCc2ccccc2)c(OCc2ccccc2)c1`: the growth inhibition in experiment [1] was 33.9%; in experiment [2], -2.6%; in experiment [3], 18.5%; in experiment [4] it was 23.9%; in experiment [5] it was -2.15%; in experiment [6], 16.1%.
Consider `F[Si](c1ccccc1)(c1ccccc1)c1cccc2ccccc12`, for which the growth inhibition in experiment [1] is 98.7% (active); in experiment [2], 98.6% (active); in experiment [3], 99.2% (active); in experiment [4], 98.8% (active); in experiment [5] it was 98.5% (active); in experiment [6] it was 98.8% (active).
For `O=S(=O)(Nc1ccccc1)c1cc(O)ccc1O`, the growth inhibition in experiment [1] was -3.35%; in experiment [2], -11.2%; in experiment [3], -9.75%; in experiment [4] it was -12.1%; in experiment [5], -26.5%; in experiment [6] it was -9.85%.
For `CC(=O)OCC(=O)c1cc(C)n(C)c(=O)c1CN1C(=O)c2ccccc2C1=O`, the growth inhibition in experiment [1] is -10.7%; in experiment [2] it was 9.05%; in experiment [3] it was 2.2%; in experiment [4], -36.3%; in experiment [5] it was 10.6%; in experiment [6], -12.7%.
For `CC(C)C1CCC(=O)CC1`, the growth inhibition was 9.9% in experiment [1]; 0.35% in experiment [2]; -1% in experiment [3]; -12.2% in experiment [4]; 0.75% in experiment [5]; -4.9% in experiment [6].
With `NC(=S)Nc1c(Cl)cc(Cl)cc1Cl`, the growth inhibition in experiment [1] is 44%; in experiment [2] it was -8.9%; in experiment [3] it was 33.4%; in experiment [4] it was 8.6%; in experiment [5], 17.3%; in experiment [6], 12.3%.
On to `CC(O)C(N=Cc1ccccc1[O-])C(=O)[O-].CC(O)C(N=Cc1ccccc1[O-])C(=O)[O-].[Co+2]` (stereo unspecified), for which the growth inhibition was -7% in experiment [1]; -2.05% in experiment [2]; -16.6% in experiment [3]; 4.4% in experiment [4]; 7.65% in experiment [5]; -25.9% in experiment [6].
Turning to `CSc1n[nH]c(NC(=O)c2ccccc2Br)n1`, the growth inhibition is 4.2% in experiment [1]; -0.9% in experiment [2]; 29.4% in experiment [3]; -19.6% in experiment [4]; 3.65% in experiment [5]; 30.5% in experiment [6].
For the compound `Clc1nc(Cl)c2ncnc(Cl)c2n1`, the growth inhibition is -34.5% in experiment [1]; 16.1% in experiment [2]; -23.2% in experiment [3]; -11.4% in experiment [4]; -3.7% in experiment [5]; -5.7% in experiment [6].
As to `Cc1cc2nc(N3CCCCC3)n(C3OC(CO)C(O)C3O)c2cc1C` (stereo unspecified), the growth inhibition in experiment [1] was 11%; in experiment [2], 10.2%; in experiment [3], -0.45%; in experiment [4], 10.7%; in experiment [5], -8.75%; in experiment [6] it was 13.8%.
`CCCCNC(=O)C(c1ccccc1)c1ccccc1`: the growth inhibition was 22.1% in experiment [1]; 14.9% in experiment [2]; 10.8% in experiment [3]; -12.3% in experiment [4]; 14.3% in experiment [5]; 4.2% in experiment [6].
With `O=[N+]([O-])c1sc2ccccc2c1Br`, the growth inhibition in experiment [1] was 98% (active); in experiment [2] it was 98.7% (active); in experiment [3] it was 98.8% (active); in experiment [4], 99% (active); in experiment [5], 99.1% (active); in experiment [6], 98.7% (active).
`O=c1oc2ccccc2c(O)c1[N+](=O)[O-]`: the growth inhibition in experiment [1] is 10.6%; in experiment [2] it was -11.2%; in experiment [3], -6.4%; in experiment [4], 2.7%; in experiment [5] it was -7.15%; in experiment [6], 3.65%.
Consider `CCOc1c(Cl)c(Cl)c(Cl)c(Cl)c1Cl`, for which the growth inhibition was -9.8% in experiment [1]; 3.95% in experiment [2]; -6.7% in experiment [3]; 9.3% in experiment [4]; -2.9% in experiment [5]; 5.4% in experiment [6].
In the case of `CCCCCCCCCCC1OC(C)C(C)O1` (stereo unspecified), the growth inhibition was 0.4% in experiment [1]; -13.1% in experiment [2]; -7.3% in experiment [3]; -25.1% in experiment [4]; -5.5% in experiment [5]; 13.2% in experiment [6].
